This is part of a sample that, as a whole, favours compounds with a hit. Of some 83,000 tested, about 20% had one in any assay.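 For each line, cells grew in 96-well plates with the test compound present at a single concentration for 48 hours.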 A number with no mark means an inactive call. Active and inactive are the calls of the source. The calls were made as follows: active = growth percent below 10; inactive = the rest.
Tests used:
Assay in all cases: NCI-60 one-dose screen, 48 h (100 = growth as untreated, 0 = no growth, -100 = all killed)
Conditions in all cases: 10 µM unless noted
SK-MEL-2 melanoma = tested on: SK-MEL-2 melanoma
EKVX NSCLC = tested on: EKVX NSCLC
SN12C renal = tested on: SN12C renal
UO-31 renal = tested on: UO-31 renal
TK-10 renal = tested on: TK-10 renal
ACHN renal = tested on: ACHN renal
CAKI-1 renal = tested on: CAKI-1 renal
A498 renal = tested on: A498 renal
CCRF-CEM leukemia = tested on: CCRF-CEM leukemia
RPMI-8226 leukemia = tested on: RPMI-8226 leukemia
OVCAR-8 ovarian = tested on: OVCAR-8 ovarian
OVCAR-4 ovarian = tested on: OVCAR-4 ovarian
SK-OV-3 ovarian = tested on: SK-OV-3 ovarian
IGROV1 ovarian = tested on: IGROV1 ovarian
OVCAR-3 ovarian = tested on: OVCAR-3 ovarian
HS 578T breast = tested on: HS 578T breast
NCI/ADR-RES ovarian = tested on: NCI/ADR-RES ovarian
OVCAR-5 ovarian = tested on: OVCAR-5 ovarian
MOLT-4 leukemia = tested on: MOLT-4 leukemia
SR leukemia = tested on: SR leukemia

SMILES | growth (SK-MEL-2 melanoma) | growth (EKVX NSCLC) | growth (SN12C renal) | growth (UO-31 renal) | growth (TK-10 renal) | growth (ACHN renal) | growth (CAKI-1 renal) | growth (A498 renal) | growth (CCRF-CEM leukemia) | growth (RPMI-8226 leukemia) | growth (OVCAR-8 ovarian) | growth (OVCAR-4 ovarian) | growth (SK-OV-3 ovarian) | growth (IGROV1 ovarian) | growth (OVCAR-3 ovarian) | growth (HS 578T breast) | growth (NCI/ADR-RES ovarian) | growth (OVCAR-5 ovarian) | growth (MOLT-4 leukemia) | growth (SR leukemia)
O=C1Nc2ccc([N+](=O)[O-])cc2C1=Nc1ccccc1 | 104% | 95.9% | 89.3% | 69.4% | 111% | 78.2% | 77.2% | 116% | 103% | 121% | 106% | 113% | 113% | 98.6% | 95.3% | 97.9% | 103% | – | – | –
O=C(Cn1c(/C=C/c2cccc([N+](=O)[O-])c2)nc2ccccc2c1=O)Nc1ccccc1 | 87.7% | 79.6% | 74.5% | 77.4% | 109% | 43.9% | 80.2% | 94.7% | 91.5% | 113% | – | – | 49.4% | 106% | 54.6% | 87.2% | 65% | 104% | – | –
CN(C)c1nc(NCCNS(=O)(=O)c2ccc(C3=Nc4c(N)nc(N)nc4NC(c4ccc(Cl)cc4)C3)cc2)nc(Nc2ccc(F)cc2)n1 (configuration not stated) | -2.74% (active) | 43.3% | 47.1% | 81.1% | 79.6% | 73.8% | – | 76.5% | 14% | -2.32% (active) | 46.2% | 45.6% | 90.3% | 51.5% | 51.9% | 56.3% | 94.4% | 72.6% | 7.27% (active) | 0.305% (active)
Cc1cc2nc3c4ccccc4n(CC4=NCCN4)c3nc2cc1C | 66.7% | 60.4% | -6.68% (active) | -95.2% (active) | 64.4% | -100% (active) | -70% (active) | 63.8% | – | – | -21.1% (active) | -0.803% (active) | 15.6% | 16.1% | 55.2% | 76.4% | 18.6% | -76.9% (active) | -19.4% (active) | 0.0191% (active)
CN1CCN(c2ccc3c(c2)nc(NNC(=O)c2ncccn2)c2cccn23)CC1 | -7.45% (active) | -73.2% (active) | 6.25% (active) | 1.76% (active) | -87.5% (active) | -83.7% (active) | -80.9% (active) | -95% (active) | 7.34% (active) | 28.4% | -4.43% (active) | -41.7% (active) | -13.2% (active) | 11.3% | -22.8% (active) | 26.5% | 4.15% (active) | -62.9% (active) | – | –
C/C(=N\Nc1ccc(S(N)(=O)=O)cc1)c1ccc(N=Nc2c(Nc3ccccc3)[nH][nH]c2=O)cc1 | -51.9% (active) | 62.5% | -12.9% (active) | 86.1% | 71.9% | 42.4% | 77.1% | 35.2% | 3.59% (active) | 3.47% (active) | -20.2% (active) | 42.6% | -15.5% (active) | 43.3% | -2.25% (active) | 21.5% | 89.6% | – | – | –
Nc1cc2ccccc2c(=O)n1NC(=O)c1ccc(I)cc1 | 102% | 94.2% | 107% | 92% | 115% | 106% | – | 103% | 97.8% | 98% | 101% | 100% | 91.9% | 106% | 104% | – | 101% | 98.1% | 99.2% | 88.3%
CN1CCN(c2ccc(C(=O)/C=C/c3cc(C(F)(F)F)cc(C(F)(F)F)c3)cc2)CC1 | -86.2% (active) | -73.2% (active) | -79.8% (active) | -92.5% (active) | -88.7% (active) | -99.2% (active) | -73.7% (active) | -70% (active) | 5.57% (active) | -19.4% (active) | -93.4% (active) | – | -89.5% (active) | -36.6% (active) | -54.4% (active) | 26.9% | -39.3% (active) | -95.8% (active) | – | –
CCOC(=O)C1=C(N)N(c2ccccc2)C2=C(C(=O)CC(C)(C)C2)C1c1ccc([N+](=O)[O-])cc1 (configuration not stated) | 97.2% | 86.4% | 98.4% | 95.7% | 113% | 87.9% | – | 114% | 89.1% | 82.6% | 103% | 97.3% | 105% | 108% | 121% | 100% | 98.2% | 101% | 78.3% | 66.4%
C#CCOc1cc(N(CC)CC)ccc1C(C(=O)NC(C)(C)C)N(C(=O)C1CCc2cc(F)ccc2O1)c1cc(C)cc(C)c1 (configuration not stated) | -14.6% (active) | 33.3% | 30.9% | 23.2% | 50.3% | 22.7% | – | 45.8% | 36.3% | 17.6% | 34.1% | 36.8% | 46.7% | 61.9% | 30.5% | 53.7% | 41.9% | 49.7% | 16% | 20.4%
COc1ccc2[nH]c(=O)c(CSc3nccc(-c4ccc(OC)c(OC)c4)n3)cc2c1 | 44.2% | 15.7% | 33.6% | 16.1% | 26.4% | 24.4% | – | 47.8% | 31.3% | 14.7% | 16% | 8.75% (active) | 55.8% | 49.8% | 41.9% | -7.63% (active) | 23.6% | 52.4% | 7.07% (active) | 23.1%
C=C1CCC2C3(C)COC(c4cccc(F)c4)OC3CCC2(C)C1C/C=C1/C(=O)OCC1O (configuration not stated) | -50.6% (active) | 23.1% | 4.14% (active) | -63.2% (active) | -6.05% (active) | -89.6% (active) | – | 118% | 16% | 10.5% | -52.2% (active) | -0.215% (active) | 60.5% | -24% (active) | -71.8% (active) | 15.9% | -18% (active) | 22.1% | – | 9.74% (active)
N/N=C(\N)c1c(N)nc(=S)[nH]c1-c1ccc(Cl)cc1Cl | 109% | 116% | 105% | 85.8% | 147% | 107% | – | 125% | 94.6% | 109% | 110% | 105% | 86.7% | 106% | 109% | 100% | 114% | 108% | 90.1% | –
C=C1CC[C@@H]2[C@]3(C)COC(c4cn[nH]c4-c4ccc(Br)cc4)O[C@@H]3CC[C@@]2(C)[C@@H]1C/C=C1/C(=O)OCC1O (some centres not stated) | -68.4% (active) | -51% (active) | -64.9% (active) | -92.1% (active) | -65% (active) | -100% (active) | – | 97.8% | -6.18% (active) | 3.94% (active) | -9.48% (active) | 8.76% (active) | -31.8% (active) | -44.9% (active) | -78.9% (active) | 19.1% | -40% (active) | -75.9% (active) | – | 3.62% (active)
O=c1[nH]c2ccccc2cc1CSc1cccc(Nc2nccc(-c3ccc4ccccc4c3)n2)c1 | 98.3% | 95.4% | – | 73.4% | 79.9% | 95.5% | 81.2% | 106% | 46.8% | 49.4% | 74.9% | 69.4% | 115% | 102% | 117% | 105% | 51.4% | 114% | 65.9% | 89.5%
O=C(O)c1ccc(-c2ccc(/C=N/NC(=O)c3[nH]c4ccc(Br)cc4c3-c3ccccc3)o2)cc1 | -16.5% (active) | 22.3% | 5.99% (active) | 24.5% | 41.2% | 32.5% | – | 98.5% | -0.481% (active) | 14.8% | -15.4% (active) | 38% | 41.1% | 17.8% | 1.4% (active) | – | 18.1% | 75.9% | 14.1% | 5.35% (active)
CCCCSc1nc(NCCc2c[nH]c3ccccc23)c(C#N)c(-c2ccccc2)n1 | 74% | 32.9% | – | 45.5% | 74.3% | 43.2% | 35.2% | 61.8% | 8.29% (active) | 14.1% | 49.2% | 62.2% | 76.6% | 96% | 55.9% | 39.6% | 22.9% | 82.7% | 13.8% | 2.16% (active)
